CHX counter: counter-screen for Shiga toxin inhibitors: cycloheximide protein synthesis inhibition. cell reporter, cycloheximide protein synthesis inhibition counterscreen. max response, %. 12% of 300,000 active. AID 2314; in the data active means max response mostly above about 13%, no sharp cut-off; inactive means mostly below about 14%; further: read at 38.3 µM for the half of the compounds with a filed dose; 0% is about no effect
AMA1-RON2 inh: AMA1-RON2 (P. falciparum) interaction inhibition | 0.2% of 360,000 active | AID 720542 | AlphaScreen AMA1-biotinylated RON2 peptide binding | Potency, µM (top dose mostly 58.2 µM), for the others: at the highest dose activity change, negative = inhibition, usual class: inhibitors; active means well fitted inhibition curve with a large enough effect; inconclusive means small, poorly fitted or top-dose-only effect; inactive means no such curve, though single readings can be large or run the other way;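 further: potency means the concentration at half of the fitted maximal effect; 0% = vehicle wells and -100% = peptide control; nearly all actives have a fitted effect of over 45% in size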
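AMA1 (3D7) with his tag at 25 nM final met compounds first, then biotinylated RON2 peptide at 25 nM; detection used donor plus acceptor beads, 10 µg/mL apiece, read by AlphaScreen after 30 min at room temperature.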
Shiga inhibitor: Shiga toxin inhibition; Vero cells, Shiga toxin protein synthesis inhibition reporter; inhibition, % at 38.7 µM; 9.2% of 290,000 active; AID 2315; in the data active means inhibition mostly above about 28%, no sharp cut-off; inactive means mostly below about 43%; further: 0% is about no effect
LASV entry inh: inhibitors of Lassa virus binding or cell entry | Lassa virus pseudotype entry inhibition, cell reporter | Potency, µM (top dose mostly 37.9 µM), for inactives: top-dose activity change, negative = inhibition, usual class: inhibitors | 1.2% of 300,000 active | AID 540256; calls by dose curve; tested in HEK293 cells; further: potency means the concentration at half of the fitted maximal effect; on the % scale 0 is the no-effect control and ±100 the full control effect; nearly all actives have a fitted effect of over 50% in size
Marburg entry inh: blocks Marburg virus binding to or entry into cells; Marburg virus pseudotyped entry inhibition, cell reporter; Potency, µM (series often up to 37.8 µM), without a hit: at the top dose activity change, negative = inhibition, usual class: inhibitors; 1.8% of 300,000 active; calls by dose curve; tested in HEK293 cells; further: potency means the concentration at half of the fitted maximal effect; on the % scale 0 is the no-effect control and ±100 the full control effect
Numbers without * were called inactive; ? = inconclusive; . = not tested or not shown; + = active, no number; ! = not confirmed by another sample; [ ] = dose if it differs, or a comment. Many of the other results were omitted from the sample, so hits are more common in it than they were.

SMILES	CHX counter	AMA1-RON2 inh	Shiga inhibitor	LASV entry inh	Marburg entry inh
COc1ccc(/C(N)=N/OC(=O)CCc2ccccc2)cc1OC	27.4*	26.7%	60.3	.	.
O=C(N/N=C/c1cc(O)ccc1[N+](=O)[O-])c1ccc2c(c1)OCCO2	14.8*	-12.1%	-15.2	5.01µM*	?
COc1cc(/C=C2/SC(=S)N(CC(=O)NNC(=O)c3ccc(F)cc3)C2=O)cc(OC)c1OC	.	161.7%	.	.	.
COc1ccc(-c2nsc3c(SCc4ccccc4)ncnc23)cc1	19.9*	2.7%	+	8.3%	14.6%
Oc1ccc(O)cc1	.	.	.	?	7.94µM*!
CC(C)c1ccccc1NC(=S)NCC1(N(C)C)CCCCC1	-0.7	36.0%	-15.8	.	.
CC(C)(C)S(=O)N1Cc2cc(C(=O)NCc3ccc4c(c3)OCO4)nc(-c3cccc(-c4ccccc4)c3)c2[C@@H]1CCO (stereo partly specified)	.	-3.8%	.	.	.
CCc1ccc(N(CC)C(=O)c2ccc3c(=O)n4c(nc3c2)CCCCC4)cc1	.	.	.	-24.1%[46.1 µM]	-20.0%[46.1 µM]
O=C(/C=C/c1cccc([N+](=O)[O-])c1)Nc1ccc(Cl)cn1	8.4	1.7%	78.3	.	.
C/C=C/C(=O)OCC(=O)Nc1ccc(SC(F)F)cc1	26.3*	9.6%	35.6	-36.4%	-6.6%[46.1 µM]
CCc1cccc(N(C(=O)c2csnn2)C(C(=O)NC(C)(C)C)c2ccccn2)c1 (stereo unspecified)	6.3	-13.7%	-6.3	?	3.8%[46.1 µM]
COc1ccc(-c2csc(Nc3ccccn3)n2)cc1OC	36.5*	-19.9%	66.7*	?	?
CNC(=O)c1cccnc1Nc1cccc(C(F)(F)F)c1	26.9*	-7.4%	10.5	0.5%	30.9%
COc1ccc(NC(=O)c2cccs2)cc1OC	18.8*	-2.9%	19.2	-0.9%	0.5%
CN(C)c1cccc(C(=O)Nc2ccc3nc4n(c(=O)c3c2)CCCCC4)c1	24.5*	-2.8%	53.3*	.	.
Nn1c(-c2cccc(O)c2)nnc1-c1cccc(O)c1	.	8.8%	.	10.7%	11.5%
Cc1cc(C)n(-c2ccc(C(=O)OC(C)C)cc2)n1	20.4*	-4.0%	15.2	?	4.9%
CSc1nnc2c(n1)OC(c1ccccn1)N(C(C)=O)c1ccccc1-2 (stereo unspecified)	-3.0	-9.3%	-7.8	14.7%	?
Cn1c(C(C#N)C2=C(Cl)C(=O)N(c3ccccc3)C2=O)nc2ccccc21 (stereo unspecified)	8.1	.	5.9	.	-2.8%
O=C(N/N=C/C(Br)=C/c1ccccc1)NC1CCCCC1	49.8*	-4.3%	96.6*	-16.2%[46.1 µM]	-23.0%[46.1 µM]
COc1ccccc1N1C(=O)N(C(C)=O)C2C1Nc1ccccc1N2C (stereo unspecified)	0.9	15.9%	11.8	?	11.6µM*
O=C(Cc1ccc(Cl)cc1)Nc1ccc(Cl)cn1	44.3*	23.4%	67.0*	-21.7%[46.1 µM]	-1.4%[46.1 µM]
CCNC(=S)Nc1cc(C)ccn1	13.7	-25.4%	29.0*	?	3.5%
Cc1cccc(C(=O)N2CCN(c3ccc([N+](=O)[O-])c(N4CCOCC4)c3)CC2)c1	6.1	-21.7%	-10.9	?	-25.7%
O=C(NCC(c1cccs1)N1CCOCC1)c1cccc([N+](=O)[O-])c1 (stereo unspecified)	0.5	5.8%	-21.1	?	-22.7%
SMILES	CHX counter	AMA1-RON2 inh	Shiga inhibitor	LASV entry inh	Marburg entry inh
O=C(NCc1ccc2c(c1)OCO2)c1ccccn1	20.2*	11.7%	-6.1	27.2%	18.2%
CCc1cccc(OCC(=O)Nc2ccccc2N2CCCC2)c1	.	-24.3%	.	-26.0%	-12.0%
Cc1ccc2nc(C3CCCN3Cc3nc(CCC(C)C)no3)[nH]c2c1 (stereo unspecified)	3.5	45.0%	81.0	-0.7%[46.1 µM]	?
CCC(Oc1ccccc1)C(=O)N1CC(C)CC(C)C1 (stereo unspecified)	1.3	8.4%	-13.4	5.4%	7.3%
COC(=O)c1sc(NC(=O)c2ccc(C)o2)nc1C	46.6*	-3.7%	147.3*	-20.4%	?
O=[N+]([O-])c1cc(-c2cnc3ccccc3n2)ccc1Cl	13.7	-3.0%	16.8	.	?
COc1cc([N+](=O)[O-])ccc1NC(=O)NNC(=O)c1sccc1C	26.1*	71.6%	34.7*	9.1%[46.1 µM]	?
Cc1ccc2c(Cl)c(C(=O)Nc3cccnc3)sc2c1	58.5*	20.5%	126.4*	?	?
COCCNC(=O)Nc1ccc2c(c1)N(C)C(=O)c1ccccc1S2	-4.3	-3.6%	-11.2	-17.6%	-15.4%[46.1 µM]
O=C(NC1CCCC1)C(c1ccncc1)N(Cc1ccccc1)C(=O)c1ccc(-c2ccccc2)[nH]1 (stereo unspecified)	13.3*	-28.4%	27.3	?	?
COc1ccc(OC)c(C(=O)c2ccc(C(=O)Nc3ccc4ccccc4c3)cc2)c1	50.0*	0.0%	+	10µM*	?
Cc1ccc(SC(=O)c2c([N+](=O)[O-])c(C)nn2C)cc1	11.6*	-22.3%	8.9	-12.6%	9.8%[46.1 µM]
COc1ccc(C2/C=C\CN(CC(C)C)C(Cc3ccccc3)C(=O)N2Cc2ccc(F)cc2)cc1 (stereo unspecified)	98.8*	.	126.0*	.	.
COc1ccc(CN2CCN(C(=O)Cn3c(=O)oc4cc(Cl)ccc43)CC2)c(OC)c1OC	-0.9	-2.0%	-7.7	.	.
CCOc1ccc(S(=O)(=O)N2CCN(C(=O)c3cc4ccccc4o3)CC2)cc1	.	-11.0%	.	.	.
CCOc1ccccc1-n1ccnc(NCc2ccc(F)cc2)c1=O	.	.	.	24.0%[46.1 µM]	.
Cc1nc2ccccc2c(=O)n1/N=C/c1cccs1	24.9*	-9.7%	49.6	5.8%[46.1 µM]	1.4%[46.1 µM]
Cc1cccc(-c2noc(Cc3ccccc3)n2)c1	55.7*	50.2%	99.8*	8.5%	20.7%
CCCCN(C(=O)c1cccc(S(=O)(=O)N2CC(C)OC(C)C2)c1)c1c(N)n(CC(C)C)c(=O)[nH]c1=O (stereo unspecified)	0.0	8.7%	-5.4	-1.2%	0.5%
O=C(N/N=C/C=C/c1ccccc1)c1cnccn1	12.7*	51.2%	29.6	-0.2%	6.2%
COC(=O)c1cc(C(=O)OC)cc(N2C(=O)CC(NNC(=O)c3ccc(C)cc3)C2=O)c1 (stereo unspecified)	11.3	12.2%	17.9	0.794µM*	?
N/C(Cc1ccc(Cl)cc1Cl)=N\OC(=O)c1ccccc1F	53.3*	118.1%	74.6*	14.2%[46.1 µM]	-12.4%[46.1 µM]
CCCCn1cnc2c(cnn2-c2ccc(F)cc2)c1=O	27.2*	-11.2%	120.0*	-16.0%	?
Cc1ccc(C)c(S(=O)(=O)c2nnn3c2nc(N2CCCCC2)c2sccc23)c1	.	.	.	-33.0%[46.1 µM]	.
N#Cc1ccccc1Cn1cc(/C=C/[N+](=O)[O-])c2ccccc21	-11.3	-9.3%	-21.4	23.1µM*	?
SMILES	CHX counter	AMA1-RON2 inh	Shiga inhibitor	LASV entry inh	Marburg entry inh
Cc1ccc(S(=O)(=O)N2CCCC(C(=O)Nc3ccc(NC(=O)c4ccccn4)cc3)C2)cc1 (stereo unspecified)	9.1*	0.0%	19.9	2.2%	-3.3%
Cc1cc(C)cc(OCc2ccc(C(=O)Nc3ccccc3F)o2)c1	.	.	.	-20.4%[46.1 µM]	2.0%[46.1 µM]
O=C(O)c1ccc(N=Nc2c(O)[nH]c3ccccc23)cc1	38.7*	-29.9%	56.1*	5.01µM*	1.78µM*
O=S(=O)(/C(=C/c1ccc(C(F)(F)F)cc1)c1nc2ccccc2[nH]1)c1ccccc1	-2.3	-14.3%	-6.3	?	11.2µM*
CCN(CC(=O)Nc1c(F)cccc1F)C(=O)/C=C/c1ccc2c(c1)OCO2	.	44.5%	.	?	?
CN(C)C1C(=O)C(C(N)=O)C(=O)C2(O)C(=O)C3C(=O)c4c(O)ccc(Cl)c4C(O)C3CC12 (stereo unspecified)	-3.2	.	-19.4	.	.
Cn1c(NC(=O)c2ccco2)c(-c2ccc(Cl)cc2)c(=O)c2ccccc21	-1.6	-0.4%	-21.1	10.8%	16.5%
COc1ccc(/C=C/C(=O)OCC(=O)NC2CCCC2)cc1OC	.	0.3%	.	1.1%	-1.4%

Compound activity deposited in PubChem BioAssay by National Center for Advancing Translational Sciences (NCATS).
